{"source": "PubChem BioAssay AID2221", "about": "(Broad Institute, 2009)", "note": "“And” between values parts separate entries of the source, which are not always exact repeats. Equal entries are not always repeated. Hit rate of the full screen: of about 290,000 compounds, about 2,200 (0.76%) were called active. The sample holds actives, similar compounds and a random draw of the others, so the mix is not that of the screen. Values without a mark were called inactive. Rule as the data show it: active = inhibition above about 30%; inconclusive = no clear call, values can overlap the other calls; inactive = below that.", "data": [{"molecular_target": "Protein RecA (Mycobacterium tuberculosis (strain ATCC 25618 / H37Rv)) (UniProt P9WHJ3)", "sequence (P9WHJ3 whole entry, looked up)": "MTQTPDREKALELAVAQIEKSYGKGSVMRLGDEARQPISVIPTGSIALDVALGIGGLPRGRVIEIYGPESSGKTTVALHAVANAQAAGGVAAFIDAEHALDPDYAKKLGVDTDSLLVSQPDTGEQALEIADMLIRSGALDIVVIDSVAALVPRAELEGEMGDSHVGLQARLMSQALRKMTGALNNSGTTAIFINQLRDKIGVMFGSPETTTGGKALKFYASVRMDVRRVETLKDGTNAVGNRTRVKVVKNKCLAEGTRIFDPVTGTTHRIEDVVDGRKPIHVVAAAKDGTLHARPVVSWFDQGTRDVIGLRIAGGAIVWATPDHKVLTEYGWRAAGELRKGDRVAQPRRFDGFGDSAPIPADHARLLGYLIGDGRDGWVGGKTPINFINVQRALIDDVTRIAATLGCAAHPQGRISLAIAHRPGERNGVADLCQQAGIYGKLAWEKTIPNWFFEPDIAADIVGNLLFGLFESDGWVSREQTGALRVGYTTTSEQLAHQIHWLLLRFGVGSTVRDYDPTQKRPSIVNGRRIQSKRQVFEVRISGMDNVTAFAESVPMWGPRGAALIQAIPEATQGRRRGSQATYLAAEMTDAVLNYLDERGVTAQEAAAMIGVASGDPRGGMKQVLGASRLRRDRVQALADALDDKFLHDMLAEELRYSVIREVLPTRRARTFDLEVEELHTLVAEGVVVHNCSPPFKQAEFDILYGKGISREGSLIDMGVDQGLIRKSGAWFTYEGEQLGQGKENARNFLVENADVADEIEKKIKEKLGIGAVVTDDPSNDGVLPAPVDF", "experiment": "Mtb RecA intein splicing inhibitors, primary screen, biochemical, fluorescence, HTS (AID 2221);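 also: 0% = vehicle wells and 100% = reference inhibitor control wells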", "conditions": "cell-free RecA intein splicing, active compounds read high, concentration not given here", "values": [{"smiles": "CCc1cccc2c3c([nH]c12)C(CC)(CC(=O)O)OCC3", "note": "(centres undefined)", "inhibition": "-3.9%"}, {"smiles": "Cn1c(=O)c2sccc2n(Cc2ccc(Br)cc2)c1=O", "inhibition": "1.32%"}, {"smiles": "COc1ccc(C2CC(c3cccs3)Nc3nnnn32)cc1", "note": "(centres undefined)", "inhibition": "2.29%"}, {"smiles": "O=C(CCl)N(Cc1cccc([N+](=O)[O-])c1)c1cccc(Cl)c1", "inhibition": "88.1% (active)"}, {"smiles": "COc1ccccc1CC(=O)NCCc1c[nH]c2ccccc12", "inhibition": "3.54%"}, {"smiles": "CCN(CCNC(=O)C1=C(C)C(=O)OC12CCC(C)CC2)c1ccccc1", "note": "(centres undefined)", "inhibition": "-9.04%"}, {"smiles": "CCN(CC)c1ccc([N+](=O)[O-])c2cccnc12", "inhibition": "14.5%"}, {"smiles": "O=C(C1CCCN(S(=O)(=O)c2ccc([N+](=O)[O-])cc2)C1)N1CCCCC1", "note": "(centres undefined)", "inhibition": "-2.27%"}, {"smiles": "N=C1/C(=C/c2cccn2-c2cccc([N+](=O)[O-])c2)C(=O)N=C2SC=CN12", "inhibition": "-0.963%"}, {"smiles": "CCN(CC)CC(=O)Nc1sc2c(c1C(=O)c1ccccc1C)CCC2", "inhibition": "11.9%"}, {"smiles": "CCN1CCC2(CC1)N=C(c1ccc(F)cc1)C(=S)N2C(=O)c1ccc(C)cc1", "inhibition": "1.27%"}, {"smiles": "O=[N+]([O-])c1ccc(N2CCN(c3ccc(F)cc3)CC2)cn1", "inhibition": "0.617%"}, {"smiles": "COC(=O)C1=C(C(=O)OC)C(c2cc([N+](=O)[O-])ccc2O)c2sc(=O)[nH]c2S1", "note": "(centres undefined)", "inhibition": "-7.2%"}, {"smiles": "O=[N+]([O-])c1ccc2nc(-c3ccccn3)[nH]c2c1", "inhibition": "0.606%"}, {"smiles": "Cc1ccc(NC(=O)OCc2cncs2)cc1", "inhibition": "-1.45%"}, {"smiles": "CN(c1cccc(NC(=O)Nc2ccc(Cl)cc2)c1)S(C)(=O)=O", "inhibition": "4.89%"}, {"smiles": "CCOc1ccc(-n2c(SCC(N)=O)nnc2-c2ccco2)cc1", "inhibition": "1.21%"}, {"smiles": "NC(=O)C1CCN(C(=O)c2ccc(-c3ccccc3)cc2)CC1", "inhibition": "-3.02%"}, {"smiles": "O=C(COc1ccc(Cl)cc1Cl)NCCCNC(=O)c1cnccn1", "inhibition": "1.17%"}, {"smiles": "CC(=O)N1CCN(C(=O)C2(NC(=O)Nc3ccc(C)cc3)CCCCC2)CC1", "inhibition": "-0.697%"}, {"smiles": "COc1ccc(-c2nnc(SCC(=O)Nc3cccnc3Cl)n2C)cc1", "inhibition": "-0.381%"}, {"smiles": "Cc1nc2ccccc2nc1N/N=C/c1ccc(O)cc1O", "inhibition": "32% (active)"}, {"smiles": "CCN(CC)c1ccc2oc(=O)c(C)nc2c1", "inhibition": "30.2% (active)"}, {"smiles": "CCN1C(=O)[C@@H]2[C@@H](c3ccc(-c4ccccc4)cc3)N3CCCC[C@@]3(C(=O)OC)[C@@H]2C1=O", "inhibition": "2.14%"}, {"smiles": "COc1cccc(CN(C)C(=O)CC23CC4CC(CC(C4)C2)C3)c1OC", "inhibition": "9.37%"}, {"smiles": "CN(C)S(=O)(=O)c1ccc(C(=O)NCCN=C2NS(=O)(=O)c3ccccc32)cc1", "inhibition": "-1.53%"}, {"smiles": "Cc1c(-c2ccccc2)nc(N)c(C#N)c1-c1cccs1", "inhibition": "-1.05%"}, {"smiles": "Cc1ccc(CNC(=O)COc2ccc3c(c2)CCC3)cc1", "inhibition": "1.94%"}, {"smiles": "COc1ccccc1C(=O)NNC(=O)CCN1C(=O)/C(=C\\c2ccccc2)SC1=S", "inhibition": "1.3%"}, {"smiles": "Cc1ccc(-c2noc(C3CCCN(C(=O)c4cccc(Cl)c4)C3)n2)o1", "note": "(centres undefined)", "inhibition": "1.61%"}, {"smiles": "CCOc1ccc(N2CC(C(=O)N/N=C/c3sccc3C)CC2=O)cc1", "note": "(centres undefined)", "inhibition": "-0.809%"}, {"smiles": "COc1ccc(NC2=CC(=S)NC(C)(C)C2)cc1", "inhibition": "1.09%"}, {"smiles": "Nc1nc(-c2ccccc2)cc(-c2ccccc2)n1", "inhibition": "6.87%"}, {"smiles": "COc1ccccc1N1CCN(S(=O)(=O)c2ccc(Cl)cc2)CC1", "inhibition": "13.3%"}, {"smiles": "O=C(CCCN1C(=O)/C(=C/c2cccs2)SC1=S)Nc1ccc(O)cc1", "inhibition": "59% (active)"}, {"smiles": "O=C1/C(=C\\c2ccc3c(c2)OCO3)N2CCC1CC2", "inhibition": "-0.267%"}, {"smiles": "COc1ccc(NC(=O)/C(Cl)=C(/Cl)S(=O)Cc2ccc(C)cc2)cn1", "note": "(centres undefined)", "inhibition": "89% (active)"}, {"smiles": "Cn1c2c(c(=O)n(C)c1=O)C(c1cccc(F)c1)C(C#N)=C(N)O2", "note": "(centres undefined)", "inhibition": "-1.55%"}, {"smiles": "C=CS(=O)c1sc(Cl)c(N2CCOCC2)c1[N+](=O)[O-]", "note": "(centres undefined)", "inhibition": "33.8% (active)"}, {"smiles": "CCCOc1ccc(Cl)cc1Nc1nc(NCCO)nc(N2CCCC2)n1", "inhibition": "-0.826%"}, {"smiles": "CCC(c1nnnn1Cc1ccco1)N(Cc1cc2cc(OC)ccc2[nH]c1=O)C1CCCCC1", "note": "(centres undefined)", "inhibition": "30.6% (active)"}, {"smiles": "Cc1cccc(OCc2ccc(C(=O)Nc3ccc(F)cc3)cc2)c1", "inhibition": "-2.68%"}, {"smiles": "COC(=O)C1=C(Nc2ccc(C)cc2)C=C(C)C(C(=O)OC)C1c1ccc(F)cc1", "note": "(centres undefined)", "inhibition": "-4.47%"}, {"smiles": "CN(C)c1ccc(C=C2C(=O)OC3(CCCC3)OC2=O)cc1", "inhibition": "-3.67%"}, {"smiles": "Cc1nn(CC(=O)NC2CCCCC2)c(=O)c2cccn12", "inhibition": "-1.92%"}, {"smiles": "COc1ccc(C2C(C#N)=C(N)Oc3cc(N)ccc32)cc1OC", "note": "(centres undefined)", "inhibition": "-13.5%"}, {"smiles": "CCOC(=O)c1c(S(=O)(=O)NCC(=O)Nc2ccc(C)cc2)c(C)n(C)c1C", "inhibition": "-0.878%"}, {"smiles": "CCOC(=O)c1ccc(Nc2cc3ccccc3c(=O)[nH]2)cc1", "inhibition": "62.4% (active)"}, {"smiles": "COc1cccc(/C=N/Nc2ncc(C(F)(F)F)cc2Cl)c1O", "inhibition": "-2.37%"}, {"smiles": "Cc1nnc(SCC(=O)N2CCOCC2)[nH]c1=O", "inhibition": "-0.0115%"}, {"smiles": "CC(=O)c1cccc(NC(=O)C2COc3ccccc3O2)c1", "note": "(centres undefined)", "inhibition": "0.944%"}, {"smiles": "COC(=O)[C@H]1[C@H]2C[C@H]3c4[nH]c5ccccc5c4CCN3C[C@@H]2CC[C@@H]1O", "inhibition": "0.605% and -6.9%"}, {"smiles": "NC(=O)CC[C@@H]1NC(=O)[C@H](CO)NC(=O)c2cc([N+](=O)[O-])cc(I)c2NCC[C@@H](C(N)=O)NC1=O", "inhibition": "30.3% (active)"}, {"smiles": "Oc1ccc(N=Cc2sc3ccccc3c2Cl)cc1", "inhibition": "34.2% (active)"}, {"smiles": "COc1ccc(C(=O)c2c(C)oc3cc([N+](=O)[O-])c(O)c([N+](=O)[O-])c23)cc1", "inhibition": "8.62%"}, {"smiles": "COc1ccc(NC(=O)CCCNC(=O)Cn2cnc3sc4c(c3c2=O)CCCC4)cc1OC", "inhibition": "1.78%"}, {"smiles": "O=C(c1ccc(Cl)cc1)n1cnc2ccccc21", "inhibition": "48.8% (active)"}, {"smiles": "Cc1ccccc1C(=O)N1CCC(C(=O)Nc2ccc(S(=O)(=O)N(C)C(C)C)cc2)CC1", "inhibition": "0.242%"}, {"smiles": "CCCCCCNS(=O)(=O)c1ccccc1Br", "inhibition": "8.15%"}]}]}
